Screening results: PubChem, ICCB-Longwood Screening Facility, Harvard Medical School
Mtb MbtI inh: MbtI salicylate synthase inhibitors, primary screen, biochemical, fluorescence intensity; P9WFX0; purified MbtI enzyme, fluorescence intensity read-out; inhibition, % (concentration not given with the values); 0.89% of 100,000 active; in the data active = inhibition mostly above about 56%, no sharp cut-off; inactive = mostly below about 77%
Polio RdRp inh: poliovirus RdRp elongation inhibitors, primary screen, biochemical, fluorescence polarization, total intensity; Genome polyprotein (Poliovirus type 1 (strain Mahoney)), P03300; poliovirus polymerase elongation; stronger effect = lower value; % elongation, % (compound at 16.7 µg/mL); 0.66% of 150,000 active; AID 588519, 2011; in the data active = % elongation below about 90%
Target sequence (P03300 1749-2209 limits assumed): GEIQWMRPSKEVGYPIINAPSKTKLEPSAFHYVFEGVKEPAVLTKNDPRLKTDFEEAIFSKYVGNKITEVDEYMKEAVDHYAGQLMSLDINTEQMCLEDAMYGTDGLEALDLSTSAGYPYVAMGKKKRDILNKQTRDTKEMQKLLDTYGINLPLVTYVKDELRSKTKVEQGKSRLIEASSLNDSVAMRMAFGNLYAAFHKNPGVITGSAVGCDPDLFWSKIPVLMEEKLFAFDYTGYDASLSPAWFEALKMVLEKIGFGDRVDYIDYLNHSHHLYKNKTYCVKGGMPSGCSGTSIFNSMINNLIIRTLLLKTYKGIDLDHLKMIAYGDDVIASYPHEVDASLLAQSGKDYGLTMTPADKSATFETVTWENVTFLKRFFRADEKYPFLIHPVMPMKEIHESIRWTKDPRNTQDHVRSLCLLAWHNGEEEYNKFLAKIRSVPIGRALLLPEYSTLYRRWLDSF
MenB inh: M. tuberculosis MenB inhibitors, primary screen, biochemical, absorbance; AID 540299, 2011; inhibition, % (test concentration not listed); 0.43% of 100,000 active; MenB enzyme assay, absorbance read-out; in the data active = inhibition above about 21%, passing the limit was not always enough
A number is an active result; i = inactive; nt = not tested or not shown. Shown are actives, neighbours in structure and some others; about 1.4% of the full set was active somewhere.

SMILES	Mtb MbtI inh	Polio RdRp inh	MenB inh
CN(CC(=O)Nc1ccc(F)cc1)C(=O)CSc1ccc2c(c1)OCCO2	98	i	i
O=c1oc2c(ccc3ccccc32)c2c1SC(C(F)(F)F)C2 (centres undefined)	i	i	i
CCN1CCc2c(sc3nc(=S)[nH]c(N)c23)C1	i	i	i
CCNc1nnc(-c2nn(CC(C)C)c(=O)c3ccccc23)s1	i	i	i
Cc1ccc2nc3sc(C(=O)O)c(N)c3cc2c1	i	i	i
COC(=O)c1ccc(Cn2nc(C)c(Br)c2C)o1	i	nt	nt
c1ccc(-c2csc(-c3ccc4c(c3)OCCO4)n2)cc1	i	i	i
COc1ccccc1NS(=O)(=O)c1ccc2oc(=S)n(CN(C)CCC#N)c2c1	i	85	i
Cc1nn(C(C)(C)C)c2c1C(c1ccncc1)C1=C(CCCC1=O)N2 (centres undefined)	i	i	i
O=C(CSc1ccccc1)NCCc1ccccc1	i	i	i
COc1cccc(N2CCN(C(=O)CCCn3sc4ccccc4c3=O)CC2)c1	97	i	i
COC(=O)C1=C(N)N(c2ccc(C)cc2)C2=C(C(=O)CCC2)C1c1ccc(OC)cc1 (centres undefined)	nt	i	i
Cc1nccn1CCCN1C(=O)OC(C)(C)C1(C)O (centres undefined)	i	nt	nt
CSc1ccc(-c2nc3ccccc3c(=O)[nH]2)cc1	i	i	i
O=C(Nc1ccc(F)cc1F)C1CC(c2ccccc2F)=NO1 (centres undefined)	i	i	i
COc1ccc(C)cc1NC(=O)CSc1ccc(-c2ccccn2)nn1	nt	81	nt
O=C(Cn1ncc(Cl)c(Cl)c1=O)NCc1ccccc1	i	i	i
Cc1cc(C)cc(NC(=O)c2cc(-c3ccco3)nc3ccccc23)c1	i	i	i
Cn1c(CSc2cc(C(F)(F)F)nc3ccccc23)n[nH]c1=S	65	i	i
Cc1cc(=S)nc(-c2ccccn2)[nH]1	81	i	i
Fc1cccc(Nc2nc(-c3ccccc3)no2)c1	i	i	i
Cc1c(-c2ccccc2)sc(N)c1C(=O)N1CCCCC1	i	70	i
CC1(C)Nc2ccccc2C(=O)N1c1ccccc1	i	i	43.3
O=C1C(c2c(O)n(-c3cc(Cl)cc(Cl)c3)[nH]c2=O)=Nc2ccccc21	84.0	i	i
CCOC(=O)COc1cc(OCC(=O)OCC)c2c3c(c(=O)oc2c1)CCC3	i	i	i
SMILES	Mtb MbtI inh	Polio RdRp inh	MenB inh
CN(Cc1ccccc1)C(=O)COC(=O)c1ccc(I)cc1	i	i	nt
CCOC(=O)c1c(-c2cccs2)csc1NC(=O)CSc1ccccn1	i	i	i
CCn1ncc(Cl)c(Cl)c1=O	nt	77	i
O=C(c1cc(=O)[nH]c2ccccc12)N1CCSC1=NCCc1ccccc1	i	64.0	i
O=C(OCC1CCNCC1)c1ccc(F)cc1	i	i	27
O=C1CNCC(=O)N1CCc1ccccc1	i	i	i
NC(=O)c1cc(S(=O)(=O)N2CCc3ccccc32)cs1	i	i	i
O=C(Oc1ccc(-c2ccccc2)nn1)c1ccco1	i	i	i
Cc1ccnc(NS(=O)(=O)c2ccc(NC(=O)c3ccc(C)c(C)c3)cc2)n1	nt	i	nt
COC(=O)C(C(=O)OC)c1nc2ccccc2nc1Cl	i	i	i
CC(C)NS(=O)(=O)c1ccc2nc(NC(=O)c3cccnc3)sc2c1	i	i	i
CCOC(=O)N1CCN(CC2CCCCC2)CC1	i	i	i
Cc1ccc(-n2ccnc2SCC(=O)c2ccc[nH]2)c(C)c1	i	i	i
CCC(NS(=O)(=O)c1ccc(OC)cc1)C(=O)NCc1ccccc1OC (centres undefined)	i	i	i
COc1ccc(CCNc2nc(Cl)nc(N3CC4CC(C3)c3cccc(=O)n3C4)n2)cc1OC (centres undefined)	nt	i	i
Cc1nc2sccn2c1-c1csc(Nc2cccc(Cl)c2C)n1	70	i	i
c1ccc2c(c1)nc1n2CCNC1	i	i	i
S=c1[nH]nc(Cc2ccsc2)n1Cc1ccccc1	i	i	i
COc1cccc(C2=NN(C(=O)c3ccccc3Cl)C(c3ccco3)C2)c1 (centres undefined)	i	i	i
O=C(Oc1ccc(F)cc1)c1nsc(Cl)c1Cl	nt	88	i
O=C(C1CCCN(S(=O)(=O)c2ccc3nc(-c4ccccc4)[nH]c3c2)C1)N1CCOCC1 (centres undefined)	i	i	i
Cc1ccc(/C=C(\C#N)C(=O)NC2CCCCC2C)o1 (centres undefined)	i	i	i
COc1ccccc1OCc1nc2ccccc2n1CC(C)C	i	i	i
COC(=O)c1sc(NC(=O)COc2ccc(OC)cc2)c(C#N)c1C	nt	83	i
O=c1[nH]c(SCc2ccccc2)nc2ccccc12	i	nt	nt
SMILES	Mtb MbtI inh	Polio RdRp inh	MenB inh
COc1cccc(NC(=O)CCS(=O)(=O)c2ccccc2)c1	i	i	i
N#C/C(C(=O)N1CCCCC1)=C(/S)Nc1ccccc1	70.9	i	i
CCc1nc(SCc2ccccc2)[nH]c(=O)c1C	83	i	i
N#Cc1cnn(-c2ccc(F)c(Cl)c2)c1N	i	i	i
Cc1ccc2occ(CC(=O)N(Cc3ccc(C(C)C)cc3)C3CCS(=O)(=O)C3)c2c1 (centres undefined)	nt	i	nt
COc1cccc(C=Nc2cccc(C(=O)O)c2C)c1O	i	i	i
Cc1ccc(Nc2nc(C)cs2)cc1	i	i	i
Cc1cc(C)n2ncc(C(=O)N3CCC(C)CC3)c2n1	i	i	i
C/C(C/C(C)=C1/SC(=S)NC1=O)=C1\SC(=S)NC1=O	81	i	i
COc1ccc(-c2csc(=Nc3cc(C(=O)O)ccc3C)o2)cc1	nt	86	i
O=C(O)CCN1CCCC1	i	i	i
CSc1cccc(NC(=S)Nc2cccc(SC)c2)c1	i	i	i
CCn1c(-c2nonc2NC(C)=O)n[nH]c1=S	65.3	i	i
COc1ccc(NC(=O)CN(c2ccc(C)cc2)S(=O)(=O)c2cccs2)cc1OC	nt	i	nt
N#CCSc1cccc2cccnc12	i	i	i
COc1ccc(CC(=O)Nc2nccs2)cc1OC	nt	i	i
CCn1c(=O)c(=O)[nH]c2cc(C(=O)Nc3ccc4c(c3)CCC4)ccc21	i	i	i
Clc1ccc(-c2cc3c(nn2)Nc2ccccc2N3)cc1	i	i	i
COc1ccc(C2=NC3(CCN(Cc4cccc(OC)c4)CC3)NC2=O)cc1	i	i	i
O=c1c(-c2ccc(I)cc2)[n+]([O-])c2ccccc2n1O	i	i	i
CCCn1c(C)cc(C(=O)COC(=O)c2ccc(C#N)cc2)c1C	i	i	i
CCN(Cc1ccncc1)C(=O)C1CCCO1 (centres undefined)	i	i	i
O=c1[nH]snc1N1CCOCC1	i	nt	nt
O=C(O)c1cc(-c2ccccc2)nc2ccccc12	nt	i	i
